# Compounds with a hit are over-represented: about 19% of the library has one in this group of screens.
# KB-V1 cytotox: KB-V1 MDR subline cytotoxicity. KB-V1 MDR cells viability, CellTiter-Glo, 72 h. Potency, µM (highest dose often 46.1 µM), actives largely listed as cytotoxic. 400,000 tested, 3.4% active; note: nearly all actives have a fitted effect of over 60% in size
#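 Cytotoxicity via CellTiter-Glo luminescence after 72 h compound exposure at 37 degrees C. Cells: drug-selected KB-V1 line, DMEM phenol-red free plus 10% FBS. Compounds tested at multiple concentrations; normalized data fitted to concentration-effect curves.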
# HT1080 IDH1KD tx: kills HT-1080 cells with IDH1 knockdown; HT-1080 IDH1 knockdown viability, ATP luminescence, 48 h; Potency, µM (doses to about 46.1 µM), usual class: cytotoxic; 360,000 tested, 2% active; AID 686971
#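 Knockdown cells (IDH1KD HT-1080) received compounds 2 h after plating at 750 cells/well and were kept 48 h at 37 °C in 5% FBS RPMI. A CellTiter-Glo luminescence read gave % activity for curve fitting.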
# TDP1 cell CPT: growth inhibition of DT40 Tdp1-/-;hTDP1 cells with camptothecin (screen for TDP1 inhibitors). 420,000 tested, 12% active. AID 686979. chicken DT40 Tdp1-/-;hTDP1 cells + 20 nM CPT, ATP luminescence, 48 h. Potency, µM (top dose mostly 46.2 µM), hits mostly inhibitors; note: nearly all actives have a fitted effect of over 55% in size
#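 Chicken DT40 Tdp1-/- cells complemented with human TDP1, 400 cells/well, exposed to compounds plus 20 nM camptothecin for at least 48 h at 37 C; viability read as ATP content by CellTiter-Glo luminescence.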
# KB-3-1 cytotox: KB-3-1 parental cell cytotoxicity; KB-3-1 viability, CellTiter-Glo ATP luminescence, 72 h; Potency, µM (titrated, usually from 46.1 µM), actives largely listed as cytotoxic; 400,000 tested, 1.4% active; AID 1347075; note: nearly all actives have a fitted effect of over 60% in size
#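 Parental KB-3-1 adenocarcinoma cells in phenol-red-free DMEM with 10% FBS were pin-treated with compounds at several concentrations, incubated 72 h at 37 °C, and viability read by CellTiter-Glo luminescence; concentration-effect curves were fitted after normalization.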
# HT1080NT lethal: kills 2HG-producing HT-1080-NT fibrosarcoma cells. 360,000 tested, 1.6% active. HT-1080-NT fibrosarcoma viability, CellTiter-Glo ATP luminescence, 48 h. AID 686970. Potency, µM (series often up to 46.1 µM), most hits filed as cytotoxic;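 note: NT is the 2HG producing partner of a matched IDH1 knockdown line; nearly all actives have a fitted effect of over 55% in size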
#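 Luminescent CellTiter-Glo readout after 48 hours of compound exposure at 37 degrees C defined viability of HT-1080-NT cells. Activity was normalized to DMSO wells and cell-free media wells; concentration-response curves were fitted and assigned curve classes.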
# DT40 TDP1 no CPT: qHTS for Inhibitors of human tyrosyl-DNA phosphodiesterase 1 (TDP1): qHTS in cells in absence of CPT | 420,000 tested, 15% active | Potency, µM (titrated, usually from 46.2 µM), most hits filed as inhibitors | DT40 Tdp1-/- hTDP1 cells, no CPT, ATP luminescence, 48 h; note: nearly all actives have a fitted effect of over 55% in size
#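 Cells were dispensed at 400 per well, compounds added by pin tool, plates incubated ≥48 hr at 37 °C, then CellTiter-Glo added for 30 min at room temperature before luminescence reading. Line: DT40 Tdp1-/- complemented with hTDP1; camptothecin omitted.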
# A number is an active result; 0 = inactive; ? = inconclusive; - = not tested or not shown; [ ] = dose if it differs, or a comment. Calls come from the whole dose curve; as a rule, active = well fitted curve in the direction sought with a large enough effect; inconclusive = small, poorly fitted or top-dose-only effect, or another doubt; inactive = no such curve, though single readings can be large; an effect the other way counts as inactive or inconclusive.
SMILES,KB-V1 cytotox,HT1080 IDH1KD tx,TDP1 cell CPT,KB-3-1 cytotox,HT1080NT lethal,DT40 TDP1 no CPT
Oc1c(CN2CCCC(C(F)(F)F)C2)cc(Cl)c2ccccc12 (stereo not given),0,?,18µM,0,?,?
COc1ccc(C(C)=O)cc1COC(=O)c1ccc(S(=O)(=O)N(C)C)cc1,0,0,0,0,0,0
CCc1n[nH]c(=S)n1/N=C/c1c(O)ccc2ccccc12,5.8µM,0,0,?,0,0
CC(C)(C)n1nnnc1C(c1cc2ccccc2o1)N1CCN(C(=O)OCc2ccccc2)CC1 (stereo not given),0,?,?,0,0,18µM
O=S(=O)(c1cccc(-c2n[nH]c(=S)n2C2CCCC2)c1)N1CCOCC1,?,0,0,0,0,?
CCc1nc2ccc(C(=O)Nc3cccc(OC)c3)cn2c1N(CC)Cc1cccc(Br)c1,?,?,18µM,?,?,?
COc1ccccc1N1CCN(C(=O)C2CCCN(S(=O)(=O)c3ccc(C)cc3)C2)CC1 (stereo not given),?,0,16.4µM,0,0,10.3µM
N#C/C(=C\c1ccccc1[N+](=O)[O-])C(=O)NCc1ccccc1,0,0,0,0,0,21µM
CCOc1cccc(-c2nn3c(-c4ccco4)nnc3s2)c1,9.2µM,0,?,?,0,?
CC1(C(=O)NCc2ccco2)Cc2c(-c3ccccc3)ccnc2O1 (stereo not given),7.3µM,?,2.6µM,8.2µM,?,2.3µM
CCC(=O)NC(Cc1ccccc1)c1ccc2c(c1)OCCCO2 (stereo not given),13µM,0,0,0,0,0
COc1ccc(C2N(C(=O)C(F)(F)F)C(C)CN2S(=O)(=O)c2ccc(C)cc2)cc1 (stereo not given),0,0,0,0,0,0
COc1ccc(NC(=O)CSc2nc(C)c3c(c2C#N)CCCC3)cc1,4.61µM,0,?,0,0,0
Cc1nc2c(C(=O)N3CCCCC3)cnn2c(C)c1Cc1ccccc1F,?,0,?,0,0,15.8µM
COC(=O)[C@H]1[C@H]2CC3c4[nH]c5ccccc5c4CCN3C[C@@H]2CC[C@@H]1O (stereo not given in full),-,-,0,-,-,0
CCOc1cccc(-c2nnc3sc(COc4ccccc4)nn23)c1,?,0,0,0,0,0
O=C1C=C(O)c2cccc(O)c2C1=O,0,0,25.9µM,0,0,?
COC(=O)[C@@H](NC(=O)N1CCN(C(=O)C2COc3ccccc3O2)CC1)C(C)C (stereo not given in full),?,0,0,0,0,0
Cc1sc2ncnc(NCC(O)c3ccc([N+](=O)[O-])cc3)c2c1C (stereo not given),?,?,7.3µM,?,?,2.9µM
O=c1[nH][nH]cc1C=Nc1ccccc1O,0,0,?,0,0,?
CCOC(=O)C1=C(Cc2ccc(OC)cc2)C(=O)c2ccccc2C1=O,0,7.9µM,4.6µM,0,10µM,8.2µM
Cn1c(=O)c(-c2cc(Br)ccc2N)nc2ccccc21,0,0,0,0,0,?
COc1ccc(OC)c(N/C(=N/c2nc(C)cc(C)n2)NC(C)=O)c1,0,0,?,0,0,7.3µM
Cc1ccc(NC(=O)CN(C)C(=O)Cc2ccc(Cl)cc2Cl)cc1,0,0,0,0,0,0
CC(=O)Nc1ccc2nc(C)n(Cc3ccc(Cl)cc3)c(=O)c2c1,?,0,0,0,0,?
SMILES,KB-V1 cytotox,HT1080 IDH1KD tx,TDP1 cell CPT,KB-3-1 cytotox,HT1080NT lethal,DT40 TDP1 no CPT
COc1ccc(N(C(=O)/C=C\C(=O)Nc2ccc(Cl)cc2)C(C(=O)NCc2ccco2)c2ccc(C)cc2)cc1 (stereo not given),-,-,16µM,-,-,18µM
O=C(c1ccc(Cl)cc1)N1CCN(CCc2ccccn2)CC1,0,0,0,0,0,0
CCOC(=O)c1[nH]c2c(c1C)C(=O)CC(c1ccco1)C2 (stereo not given),0,0.92µM,0.581µM,0,1.03µM,0.0411µM
N#C/C(=N\Nc1ccc(Cl)cc1)C(=O)c1ccccc1,0,?,9.2µM,?,2.59µM,10.3µM
COc1cc([C@@H]2c3cc4c(cc3[C@@H](O[C@@H]3O[C@@H]5CO[C@@H](C)O[C@H]5[C@H](O)[C@H]3O)[C@H]3COC(=O)[C@H]23)OCO4)cc(OC)c1O,0,?,0.164µM,16.4µM,0,0.164µM
Cc1ccc(Cl)cc1NC(=O)Nc1nnc(N(C)Cc2ccccc2)s1,0,-,21µM,0,-,23µM
COc1ccc(NC(=O)c2c(C)oc3ccc(O)c(CN4CCN(C)CC4)c23)cc1Cl,0,-,16.4µM,0,-,18.4µM
Cc1ccccc1-n1c(C)cc(/C=C(\C#N)C(=O)NCC2CCCO2)c1C (stereo not given),0,0,?,0,0,12µM
Cc1ccsc1CN(C(=O)c1ccccc1)C1CCS(=O)(=O)C1 (stereo not given),0,0,0,0,0,0
COc1ccc(N2CC(NS(=O)(=O)c3ccc(F)cc3)CC2=O)cc1 (stereo not given),0,0,0,0,0,0
CCC(SC1=Nc2ccccc2C2=NC(CC(C)C)C(=O)N12)C(=O)Nc1ccc2c(c1)OCO2 (stereo not given),15µM,0,?,?,0,?
Cc1ccc(N2CC(C(=O)OCC(=O)c3c(N)n(CC(C)C)c(=O)n(C)c3=O)CC2=O)cc1 (stereo not given),0,0,0,0,0,?
N#CC(=C=[N-])c1nc2ccccc2nc1-[n+]1cccc(NC(=O)c2ccccc2)c1,0,0,0,0,0,0
O=C(Cn1c(=O)c2sccc2n(Cc2ccc([N+](=O)[O-])cc2)c1=O)NCCc1ccccc1,0,0,?,0,0,13µM
COc1cc(OC)cc(N2C(=O)CSC23C(=O)Nc2ccccc23)c1 (stereo not given),0,-,-,0,-,-
c1ccc(-c2nnc(-c3ccccn3)s2)nc1,0,0,0,?,0,?
Cc1ccc(NC(=S)N2CCN(S(=O)(=O)c3ccc(C)cc3)CC2)cc1,?,0,0,?,0,0
CN1CCC(N2CCN(C3CN(Cc4ccccc4)S(=O)(=O)C3)CC2)CC1 (stereo not given),0,0,0,0,?,0
CCN1CCN(CCCNC(=O)C2CCN(c3nnc(-n4cccc4)s3)CC2)CC1,0,0,0,0,0,0
COC(=O)c1ccc(NC(=O)COc2coc(CN3CCc4ccccc43)cc2=O)cc1,0,0,0,0,0,0
COc1cccc(C(=O)CC(=O)C(=O)Nc2ccc(C)cc2Cl)c1,0,0,?,0,0,?
CC1(C(=O)NCc2cccs2)CCN1C(=O)Cc1cccc2ccccc12 (stereo not given),0,0,29µM,0,0,16µM
COC(=O)c1ccc(NC(=O)c2cc(=O)c3ccc(C)cc3o2)cc1,0,-,0,0,-,0
COc1ccc(S(=O)(=O)N(Cc2ccccc2)Cc2nc3ccccc3c(=O)[nH]2)cc1,?,0[9.24 µM],4.6µM,0,0,5.2µM
